Laboratory results taken from PubChem BioAssay (NCI).
This is part of a sample that, as a whole, favours compounds with a hit. Of some 79,000 tested, about 15% had one in any assay. A number with no mark means an inactive call. Activity calls are given as the source filed them. No stated cut-off is given here; in the data, active means growth inhibition above about 70%; inactive means the rest.

What was measured:
[1] = NCI Yeast Anticancer Drug Screen. Data for the rad50 strain (AID 155);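 further: 0% = growth of vehicle-only cultures of the same strain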; conditions: S. cerevisiae rad50 strain growth inhibition; at 50.0 µM; active compounds read high
How it was run: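 Cells are treated with compound, grown, and their growth is then scored against vehicle-only cultures of the same repair-deficient yeast strain.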

[2] = NCI Yeast Anticancer Drug Screen. Data for the mec2-1 strain (AID 157); conditions: S. cerevisiae mec2-1 strain, at 50.0 µM, active compounds read high
How it was run: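 Mutant yeast (mec2-1) grown with compound; growth inhibition relative to vehicle control reported.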

[3] = NCI Yeast Anticancer Drug Screen. Data for the sgs1 mgt1 strain (AID 161);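 further: 0% = growth of cultures given vehicle only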; conditions: S. cerevisiae sgs1 mgt1 strain, at 50.0 µM, active compounds read high
How it was run: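 Yeast cells carrying a defined DNA-repair defect were exposed to test compounds. Growth inhibition was measured relative to vehicle-treated controls.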

[4] = NCI Yeast Anticancer Drug Screen. Data for the cln2 rad14 strain (AID 165);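 further: 0% = growth equal to vehicle treated cultures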; conditions: S. cerevisiae cln2 rad14 strain, at 50.0 µM, active compounds read high
How it was run: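 Readout is yeast growth inhibition versus vehicle-treated controls, using a strain with cln2 and rad14 alterations exposed to compound.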

[5] = NCI Yeast Anticancer Drug Screen. Data for the bub3 strain (AID 167); conditions: S. cerevisiae bub3 mutant strain, at 50.0 µM, active compounds read high
How it was run: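 Part of a panel of yeast mutants defective in DNA damage repair or cell cycle regulation. Each strain is grown with compound, and inhibition is calculated relative to solvent-treated cultures.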

[6] = NCI Yeast Anticancer Drug Screen. Data for the mlh1 rad18 strain (AID 175); conditions: S. cerevisiae mlh1 rad18 strain growth inhibition; at 50.0 µM; active compounds read high
How it was run: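 Genetically defined yeast (DNA repair-deficient) exposed to compounds; growth inhibition determined relative to vehicle.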

| SMILES | growth inhibition [1] [%] | growth inhibition [2] [%] | growth inhibition [3] [%] | growth inhibition [4] | growth inhibition [5] [%] | growth inhibition [6] |
| --- | --- | --- | --- | --- | --- | --- |
| [O-][N+](CCO)(CCO)Cc1ccccc1 | 14.1 | 1.05 | 19.8 | 6.2% | 9.65 | 26.6% |
| CNc1ccccc1C(=O)N/N=C/c1ccc(O)c(OC)c1 | 3 | 5.65 | 0.85 | 2.55% | 37.4 | -19.6% |
| Cc1ccc(S(=O)(=O)N/N=C/c2oc(-c3ccccc3Cl)c(-c3ccccc3Cl)c2[N+](=O)[O-])cc1 | 54.2 | 45.3 | 58.5 | 38.4% | 41.5 | 48.1% |
| CC(C)COC(=O)c1ccc(C(C)C)cc1 | 9.35 | 8.8 | 4.6 | -9.8% | 5.1 | 4.45% |
| O=S(=O)(c1ccccc1)c1ccccn1 | -13.1 | -13.2 | -19.9 | 6.2% | 3.7 | -22.1% |
| OCC1OC(n2c(=S)[nH]c3ccccc32)C(O)C1O (centres undefined) | 9.4 | -0.9 | 5.4 | 1.2% | 4.4 | 7.4% |
| CC(=O)c1ccc(NC(=O)CSc2nc(C)nc3c2sc(=S)n3-c2ccccc2)cc1 | -15.1 | -10.8 | -0.1 | -24.1% | -8.2 | -22.1% |
| CCc1cc(O)cc(C)c1Cl | 55.1 | 29.6 | 46.1 | 46.4% | 44.3 | 26.1% |
| O=C(c1ccccc1)C1(c2ccccc2)CCCCC1 | 19.6 | 15.6 | 20.1 | -10.6% | 0.45 | 32.6% |
| CC(C)(C)C1=CC(=C(c2ccc(-c3c4nc(c(-c5ccc(C(=C6C=C(C(C)(C)C)C(=O)C(C(C)(C)C)=C6)c6cc(C(C)(C)C)c(O)c(C(C)(C)C)c6)cc5)c5ccc([nH]5)c(-c5ccc(C(=C6C=C(C(C)(C)C)C(=O)C(C(C)(C)C)=C6)c6cc(C(C)(C)C)c(O)c(C(C)(C)C)c6)cc5)c5nc(c(-c6ccc(C(=C7C=C(C(C)(C)C)C(=O)C(C(C)(C)C)=C7)c7cc(C(C)(C)C)c(O)c(C(C)(C)C)c7)cc6)c6ccc3[nH]6)C=C5)C=C4)cc2)c2cc(C(C)(C)C)c(O)c(C(C)(C)C)c2)C=C(C(C)(C)C)C1=O | 4.7 | 2.6 | -1.75 | -38.6% | -3.9 | 14.4% |
| O=C1Nc2cccc3cc(NCC(O)CCCl)cc1c23 (centres undefined) | 17.4 | 3.1 | 18.2 | -5.8% | 14.6 | 20.6% |
| CC(=O)Nc1ccc(S(=O)(=O)NNC(=O)C(=O)Nc2cccc(Cl)c2)cc1 | -12.5 | -21.4 | -18.2 | 16.4% | -0.1 | -1.6% |
| Cn1ccnc1Sc1ccccn1 | -8.7 | 30.1 | 1.7 | 21.9% | 7.3 | 6.15% |
| O=C(C[n+]1ccncc1)c1cccc([N+](=O)[O-])c1 | 0.5 | -1.95 | 9.15 | 8.35% | 7.65 | 27.4% |
| Cc1ccc(Cl)cc1NC(=O)Nc1cc(Cl)c(Cl)cc1C | 3.55 | 45 | 43.5 | -2.5% | 45.9 | 33.3% |
| CC1(c2ccccc2)OCC(c2ccccc2)O1 (centres undefined) | -9.2 | -23.2 | -7 | -22% | 12.7 | 10.3% |
| CC1(C)OC2C(=O)OC(COCc3ccccc3)C2O1 (centres undefined) | 16.7 | 2.2 | 4.25 | 11.1% | 8.5 | 34% |

| SMILES | growth inhibition [1] [%] | growth inhibition [2] [%] | growth inhibition [3] [%] | growth inhibition [4] | growth inhibition [5] [%] | growth inhibition [6] |
| --- | --- | --- | --- | --- | --- | --- |
| CCC(O)C(C)C(O)CC (centres undefined) | 7.9 | 14.7 | 2.6 | 13.3% | 13.2 | 17.5% |
| CNC(=O)NC1NC(=O)N(C)C1=O (centres undefined) | 0.3 | -12.7 | -0.4 | -14.6% | -0.45 | -12.7% |
| Nc1ccccc1N=Cc1cc(F)ccc1[N+](=O)[O-] | 0.05 | 4.4 | 28.2 | -48.9% | 4.4 | 1.35% |
| CC(=O)[C@H]1[C@H](C)C[C@H]2[C@@H]3CCC4=CC(=O)CC[C@]4(C)[C@@]3(F)C(=O)C[C@@]21C | -5.45 | 1.2 | -3.3 | -28.4% | 6 | 4% |
| CCN(CC)CCn1ncc2ccc3c(c(=O)c4cccnc4n3CCN(CC)CC)c21 | 9 | 16.8 | 13.2 | 27.8% | 11.6 | 10.9% |
| O=C1c2cc3c(cc2CC12Cc1cc4c(cc1C2)CCC4)CCC3 | -14.6 | 1.4 | -8 | 7.45% | -3 | -1.35% |
| Cc1ccc(S(=O)(=O)n2nc(C3OC(CO)C(O)C3O)c(O)c2C(N)=O)cc1 (centres undefined) | -36.5 | 16.6 | -14.8 | 38.1% | -3 | 22.8% |
| CCOC(=O)c1cnc(N(C)C)nc1SC(=N)N | -15.2 | -0.7 | -24.4 | -53.9% | -7.5 | -18.6% |
| COC(=O)C(NC(=O)COc1ccccc1[N+](=O)[O-])C(=O)OC | -15.2 | -1.3 | 0 | 3% | -12.6 | -12.3% |
| O=C(OC(=O)c1cccc2ccccc12)c1cccc2ccccc12 | -5.15 | -7.75 | 2.3 | 43.3% | 12 | 13.2% |
| CC(=O)NNc1nc(C)c(C(/C=C/c2ccc([N+](=O)[O-])cc2)=N/N)s1 | 22.4 | 9.2 | 3.85 | 17.4% | -0.4 | -12.4% |
| CCCCCCC[CH2][Sn]1([CH2]CCCCCCC)[O]C2C(CO)OC(n3ccc4c(N)ncnc43)C2[O]1 (centres undefined) | -0.4 | 15.2 | 18.1 | 70.2% (active) | 4.45 | -0.85% |
| Cc1ccc(-c2c3nc(c(-c4ccc(C)cc4)c4ccc([nH]4)c(-c4ccc(OCC5COC(C)(C)O5)cc4)c4nc(c(-c5ccc(C)cc5)c5ccc2[nH]5)C=C4)C=C3)cc1 (centres undefined) | -58.3 | -32.9 | -50.3 | -23.9% | -40.5 | -66.7% |
| COC(=O)C(Cc1c[nH]c2ccccc12)NP(=O)(O)OCC1OC(n2cc(F)c(=O)[nH]c2=O)CC1O (centres undefined) | -31.4 | -17.1 | -38.5 | -9.2% | -24.7 | -16.1% |
| CCc1ccc(NC(C)=O)cc1C | -9.5 | 11.7 | -0.95 | 27% | -1.15 | -9.9% |
| Cc1cc(S(=O)(=O)Nc2n[nH]c(-c3ccc(Cl)cc3)n2)c(SSc2cc(Cl)c(C)cc2S(=O)(=O)Nc2n[nH]c(-c3ccc(Cl)cc3)n2)cc1Cl | 34.5 | 15.2 | 27.8 | 34.7% | 30.6 | 32.2% |
| COc1cccc(C(c2cc3c(cc2O)OCO3)N2CCOCC2)c1O (centres undefined) | 15.9 | 30.6 | 51.4 | 8.7% | 1.35 | 77.4% (active) |
